In PubChem BioAssay AID1851 (National Center for Advancing Translational Sciences (NCATS), 2009):
Where “and” joins values, the source holds several entries; their conditions need not be identical. Equal entries are not always repeated. Hit rate of the full screen: of about 16,000 compounds, about 5,800 (36%) were called active. Roughly 23% stayed inconclusive and do not appear here. The list shows a part of the results. Unmarked numbers belong to inactive results. The call rests on the fitted dose curve; in most records, active means well fitted curve in the direction sought with a large enough effect; inconclusive means small, poorly fitted or top-dose-only effect, or effect the other way; inactive means no such curve, though single readings can be large or run the other way.

target: Cytochrome P450 2C19 (Homo sapiens) (UniProt P33261); assay: Cytochrome panel assay with activity outcomes; conditions: recombinant CYP, pro-luciferin dealkylation, luminescence, p450-cyp2c19; series mostly up to 57.1 µM; activity, negative = inhibition: at the top concentration
On the % scale 0 is the no-effect control and ±100 the full control effect.

Cytochrome P450 2C19 (Homo sapiens), sequence (P33261 whole entry, looked up): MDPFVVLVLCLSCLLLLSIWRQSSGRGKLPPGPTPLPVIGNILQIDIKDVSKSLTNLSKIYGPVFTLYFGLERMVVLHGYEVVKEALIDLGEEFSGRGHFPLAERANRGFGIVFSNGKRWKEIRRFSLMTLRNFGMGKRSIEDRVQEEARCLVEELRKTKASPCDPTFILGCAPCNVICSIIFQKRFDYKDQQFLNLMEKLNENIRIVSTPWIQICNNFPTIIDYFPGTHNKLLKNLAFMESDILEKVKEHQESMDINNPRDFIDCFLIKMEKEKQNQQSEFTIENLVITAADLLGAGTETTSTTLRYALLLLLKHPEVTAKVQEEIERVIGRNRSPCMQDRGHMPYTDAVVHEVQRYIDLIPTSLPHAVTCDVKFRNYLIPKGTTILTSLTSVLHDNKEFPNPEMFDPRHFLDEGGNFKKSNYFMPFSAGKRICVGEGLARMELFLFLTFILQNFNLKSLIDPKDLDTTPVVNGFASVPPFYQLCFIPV

Structure (SMILES)	activity, negative = inhibition	AC50
O=c1ccc(-c2ccccc2)n[nH]1	13.5% [at 11.4 µM]	–
Cc1cc(C)n(-c2ccc(F)cc2)c(=O)c1C(=O)O	–	inactive
CC(=O)N1CCC2(CCCN(Cc3nccs3)C2)CC1	–	5.01 µM (active)
COc1ccc(S(=O)(=O)N2CCN(CC(=O)Nc3cc(OC)cc(OC)c3)CC2)cc1	–	14.1 µM (active)
O=C(NNC(=O)c1ccccc1)C(=O)N1CCCCC1	14.9%	–
CN(C)Cc1ccccc1-c1nccc(N(C)C)n1	3.03%	–
C/C(CCN1CCCc2nc(C)c(C)cc21)=N\OC[C@@H](C)[C@H](OCc1ccccc1)C(C)C	-29.2% [at 11.4 µM]	–
CCCCn1nnnc1SCC(=O)N1CCCC1	–	25.1 µM (active)
Cc1cc(C)c(NC(=O)NC(=O)c2ccc(F)cc2)c(C)n1	-22.5%	–
O=C1CC(N2CCOCC2)C(=O)N1c1cccc(Cl)c1 (stereo not given)	–	8.91 µM (active)
CCOC(=O)c1cc(-c2ccc(Cl)cc2)nc2c1c(C)nn2CCC#N	–	14.1 µM (active)
C/C(CCN1CCCc2nc(C)c(C)cc21)=N\O[C@@H](C)c1cn([C@H](CO)Cc2ccccc2)nn1	-18.6% [at 11.4 µM] and 31.1% [at 11.4 µM]	–
O=C(NCc1ccccc1)c1ccc2c(c1)C(=O)N(CC1CCCO1)C2=O (stereo not given)	-23.3%	–
COc1ccc(C(=O)N/N=C(\C)Cn2nc([N+](=O)[O-])cc2C)cc1	-29%	–
Clc1ccccc1NN(Cc1ccncc1)c1ccccc1Cl	–	1.26 µM (active)
O=C(O)c1ccc(C(=O)Nc2cccc3ccccc23)c(C(=O)O)c1	12.6% [at 11.4 µM]	–
Cc1nc(NC(=O)c2ccccc2)sc1-c1csc(Nc2cccc(F)c2)n1	–	0.562 µM (active)
Cc1nc2cnc(Nc3ccccc3)nc2n(CCc2ccccc2)c1=O	-11.4%	–
CCOC(=O)c1nnn(-c2nonc2N)c1-c1ccccc1	–	2.82 µM (active)
COC(=O)[C@@]1(Cc2ccc(OC)cc2)[C@H]2c3cc(C(=O)N4CCCC4)n(CCCNc4ncc(C(F)(F)F)cc4Cl)c3C[C@H]2CN1C(=O)c1ccccc1	–	3.16 µM (active)

Structure (SMILES)	activity, negative = inhibition	AC50
Cc1ccc(NC(=O)c2c(C(F)(F)F)nn(C)c2SCc2cccc(C(F)(F)F)c2)cc1C	–	0.562 µM (active)
COc1ccc(NC(=O)NCc2cccn2C)c(OC)c1	–	6.31 µM (active)
Cn1c(=O)c(-c2cccs2)nc2cncnc21	-45.6%	–
CN(C)C(=O)/N=N\C(=O)N(C)C	-47.9%	–
CC(C)Oc1ccc2c(=O)c3cc(C(=O)O)ccc3oc2c1	-30.5%	–
Cc1nc(SCC(=O)c2ccc(F)cc2)c([N+](=O)[O-])[nH]1	–	8.91 µM (active)
ClC(Cl)(Cl)C(N1CCN(c2ccccc2)CC1)N1CCN(c2ccccc2)CC1	21% [at 11.4 µM]	–
O=C(O)CN1CCN(Cc2ccc(F)cc2Cl)C1=O	–	5.01 µM (active)
COCC(=O)N1CCC2(CC1)CCN(C(c1ccccc1)c1ccccc1)CC2	7.45%	–
CC1(C)Cc2c(ccc3ccccc23)C(=O)N1	–	10 µM (active)
CC(=C\C(=O)O)/C(=C/c1ccccc1)C(=O)O	35.5%	–
CCCCCc1nnc(NC(=O)C(=O)OCC)s1	-25.8%	–
Cc1ccc(C)c(Nc2nc3nonc3nc2N2CCOCC2)c1	–	25.1 µM (active)
CCOC(=O)C1=C(c2ccccc2)OC(N)=C(C#N)C1c1ccc(Cl)s1 (stereo not given)	–	0.398 µM (active)
Cc1nn(C)c(Oc2cccc(Cl)c2)c1C=O	–	6.31 µM (active)
COc1ccc(NC(=O)c2ccc(-c3ccc(-c4noc(C)n4)cc3C)cc2)cc1OCCN(C)C	-37%	–
CC[C@@H](c1ccccc1)n1c(=O)n2n(c1=O)[C@H]1[C@H](O)[C@H]3O[C@@H]3/C(=N/OC/C=C(\C)CCC=C(C)C)[C@@H]1CC2	-35.5% [at 11.4 µM]	–
C/C(CCN1CCCCc2nc(C)c(C)cc21)=N\O[C@@H](C)CN1CCCc2nc(C)c(C)cc21	25.7% [at 11.4 µM]	–
CC(C)Oc1cccc(-n2c(CCc3c[nH]c4ccc(Br)cc34)nc3ccccc3c2=O)c1	9.45%	–
COC(=O)[C@@]1(Cc2ccc(OC)cc2)[C@H]2c3cc(C(=O)N4CCCC4)n(Cc4ccc(Cl)c(C(F)(F)F)c4)c3C[C@H]2CN1C(=O)c1ccccc1	-43.7%	–

Structure (SMILES)	activity, negative = inhibition	AC50
O=C(O)c1ccc(OCc2ccccc2)c(Cl)c1	18.7% [at 11.4 µM]	–
CN(C(=S)Nc1ccccc1F)C1(c2ccccc2Cl)CCCCC1=O (stereo not given)	–	1.26 µM (active)
C/C(=N\[N+](C)(C)C)c1ccc(C)c(C)c1	17.4% [at 11.4 µM]	–
O=C(c1cnccn1)N1CCC[C@@]2(CCN(Cc3cc(C(F)(F)F)cc(C(F)(F)F)c3)C2)C1	-15.7%	–
COc1ccc(NC(=O)C2CCN(C(=O)c3cccs3)CC2)c(OC)c1	-6.18%	–
Cc1noc(NS(=O)(=O)c2cccc3c(N(C)C)cccc23)c1C	-5.75%	–
O=c1c(-c2ccc(F)cc2)nc2cnc(N3CCOCC3)nc2n1Cc1cccs1	-4.15%	–
COCC(=O)N1CCC2(CC1)CN(Cc1ccc(C#N)cc1)C2	24.8%	–
CN(C)CCCN1c2ccccc2C(C)(C)c2ccccc21	1.8% [at 11.4 µM]	–
CN1CCc2cc(Cl)c(O)cc2[C@@H](c2ccccc2)C1	24%	–
COc1ccc(-c2nc3cnc(OC)nc3n(C)c2=O)cc1	-0.6%	–
S=C(Nc1ccc2cn[nH]c2c1)Nc1ccc2cn[nH]c2c1	–	1 µM (active)
Cc1ccc2nc(Cc3ccc(N)cc3)[nH]c2c1	–	3.55 µM (active)
CCCc1c(O)c2ccccc2n(-c2ccccc2)c1=O	–	11.2 µM (active)
CCOc1cc(S(=O)(=O)N(Cc2ccccc2)Cc2ccccc2)c(OCC)cc1-n1cnnn1	–	11.2 µM (active)
O=C(O)Cc1nn(Cc2ccc(Br)cc2F)c(=O)c2ccccc12	-24.3%	–
COC(=O)N[C@H](c1ccccc1)[C@@]1(C)C[C@@H]1[C@@H](C)C(=O)Nc1ccc2ccccc2c1	–	3.16 µM (active)
COC(=O)N1CCC2(CCCN(Cc3nccs3)C2)CC1	–	20 µM (active)
COC(=O)C1CC1C(NC(=O)[C@H]1CCCCN1)c1ccccc1 (stereo not given in full)	-41%	–
O=C(CNC(=O)c1cccs1)NCC(=O)OCc1ccc(Cl)cc1	–	6.31 µM (active)
